Here are results for 40 molecules from PubChem BioAssay (EPA / NIEHS).

Each structure is given as a SMILES string. Calls of active or inactive are those of the source. The calls were made as follows: active = hit-call score of the fitted dose curve at least 0.9, where 1 is the maximum; inactive = score below 0.9.

Read-out in this assay: Transforming growth factor beta 1 (TGFb1), TGFB1 (gene 7040)
Put plainly: BSK_KF3CT_TGFb1: BioMAP Diversity Plus: KF3CT Assay for Transforming growth factor beta 1 (TGFb1) Biomarker Activity (AID 2283072). As to conditions: primary human keratinocytes with fibroblasts; actives raise or lower the signal. How it is done: BSK_KF3CT is a cell-based, multiplexed-readout assay that uses keratinocytes and foreskin fibroblasts, a human skin primary cell co-culture, with measurements taken at 24 hours after chemical dosing in a 96-well plate.BSK_KF3CT_TGFb1 is an assay component measured in the BSK_KF3CT assay. It measures TGF-b1 antibody related to regulation of gene expression using ELISA technology.Data from the assay component BSK_KF3CT_TGFb1 was analyzed into 1 assay endpoint. This assay endpoint, BSK_KF3CT_TGFb1, was analyzed with bidirectional fitting relative to DMSO as the negative control and baseline of activity. Using a type of binding reporter, gain or loss-of-signal activity can be used to understand changes in the signaling as they relate to the gene TGFB1. Furthermore, this assay endpoint can be referred to as a primary readout, because this assay has produced multiple assay endpoints where this one serves a signaling function. To generalize the intended target to other relatable targets, this assay endpoint is annotated to the growth factor intended target family, where the subfamily is transforming growth factor beta.
The levels of cell surface (or secreted, indicated by the prefix "s") biomarker endpoints were measured by ELISA. Overt cytotoxicity to cells in confluent adherent cultures (all systems other than the BT system) was assessed by measuring total protein levels using sulforhodamine B (SRB) staining in parallel cultures at the time of biomarker measurements, indicated as SRB endpoints. For proliferation assays for adherent cell types, individual cell types are cultured at sub-confluence and relative cell numbers quantified by SRB staining at time points optimized for each system (48 h: 3C and CASM3C systems; 72 h: BT and HDF3CGF systems; 96 h: SAg system). SRB was performed by staining cells with 0.1% SRB after fixation with 10% TCA and reading wells at 560 nm.Viability and proliferation of PBMC (T cells) was quantified by Alamar Blue reduction for the SAg and BT systems. For PBMC viability (referred to as PBMC Cytotoxicity within the assay endpoint names), cells were plated (75,000/well in a 96-well plate) and then chemical samples added for 1 h before addition of activators, SEB and TSST-1 (20 ng/mL final concentration each). Cells were incubated for 90 h. Then, Alamar Blue (20 uL/well) (Invitrogen, Cat DAL1100) was added for 6 h, and the plates were read with a fluorescence microplate reader at 546/580 nm (excitation/emission). For PBMC proliferation, cells were plated and activated as above but incubated for only 16 h prior to addition of Alamar Blue. Plates were read after 6 h.
Take `O=C1CN(N=Cc2ccc([N+](=O)[O-])o2)C(=O)N1`: the outcome was inactive. Same read-out and setting: in the case of `O=S1(=O)CCCO1` it was “inactive”. On to `CNC(C)=O`, for which the outcome was inactive. On to `O=C(O)c1cccc(C(=O)O)c1`, for which the outcome was inactive. As to `NNC(=O)c1ccncc1`, the result was inactive. On to `CCOc1ccc2[nH]cc(C(=O)NCc3ccccc3)c(=O)c2n1`, for which the result was inactive.

In the case of `CCCc1ccccc1`, the result was inactive. Regarding `S=P(N1CC1)(N1CC1)N1CC1`, the result was inactive.

For the molecule `CC(C)C(=O)Nc1ccc([N+](=O)[O-])c(C(F)(F)F)c1`, the outcome was inactive. Same read-out and setting: under `Cn1c(=O)c2[nH]cnc2n(C)c1=O` stands “inactive”; under `CC[C@H](C)C(=O)O[C@H]1C[C@H](O)C=C2C=C[C@H](C)[C@H](CC[C@@H](O)C[C@@H](O)CC(=O)O)[C@H]21`, “inactive”.

As for `NC(=O)N(O)[C@@H]1COc2cc(OCc3ccccc3)ccc21`, the result was inactive.

On to `NC(=O)N1c2ccccc2C=Cc2ccccc21`, for which the result was inactive. Still for that read-out and setting: in the case of `O=C(O)c1ccc2c(c1)nc(C(=O)NC1CCN(C3CC3)CC1)n2Cc1cc(-c2ccc(Cl)s2)on1` it was “inactive”; in that of `CCCCOC(=O)c1ccccc1`, “inactive”; in that of `CCOC(N)=O`, “inactive”. Turning to `CCCCCCOC(=O)CC(CC(=O)OCCCCCC)(OC(=O)CCC)C(=O)OCCCCCC`, the outcome was inactive. Regarding `CCn1nc(C)c2c1C(=O)NCC(c1ccc(O)cc1)=N2`, the result was inactive. `Cc1cccc(O)c1C`: the outcome was inactive.

Consider `O=C(O)c1cccc(C[C@@H]2COc3ccc(OCc4nc5cc(F)ccc5s4)cc3[C@@H]2O)c1`, for which the outcome was inactive. Regarding `OC(Cn1cncn1)(Cn1cncn1)c1ccc(F)cc1F`, the result was inactive. In the case of `CC1(C)C(=O)N(Cl)C(=O)N1Cl`, the result was inactive. In the case of `O=C(NO)C1(NS(=O)(=O)c2ccc(Oc3ccc(F)cc3)cc2)CCOCC1`, the outcome was inactive. On the same count and under the same terms, under `c1ccc2cc3ccccc3cc2c1` stands “inactive”; under `CCCCCCCC1CCC(=O)O1` (stereo not given), “inactive”; under `CCCCCOC(C)=O`, “inactive”. For the molecule `OCCNCCO`, the outcome was inactive. Take `CCc1ccc(O)c(C(C)(C)C)c1`: the AC50 (usually the concentration at which the activity in the assay is half-maximal) was 33.5 µM (active).

With `CCCCN1C(=O)[C@@H]([C@H](O)C2CCCCC2)NC(=O)C12CCN(Cc1ccc(Oc3ccc(C(=O)O)cc3)cc1)CC2`, the result was inactive.

For the molecule `CCCCCCCCCCCCCCO`, the result was inactive. With `Cc1nc(-c2ccccn2)ncc1C(=O)Nn1cc(C)c2cc(F)ccc21`, the result was inactive.

`OCCOCCOCCO`: the outcome was inactive. With `CCCCCCCCCC`, the outcome was inactive. Regarding `OC[C@H]1O[C@@H]2O[C@H]3[C@H](O)[C@@H](O)[C@@H](O[C@H]4[C@H](O)[C@@H](O)[C@@H](O[C@H]5[C@H](O)[C@@H](O)[C@@H](O[C@H]6[C@H](O)[C@@H](O)[C@@H](O[C@H]7[C@H](O)[C@@H](O)[C@@H](O[C@H]1[C@H](O)[C@H]2O)O[C@@H]7CO)O[C@@H]6CO)O[C@@H]5CO)O[C@@H]4CO)O[C@@H]3CO`, the outcome was inactive.

As to `NC(=O)NN=Cc1ccc([N+](=O)[O-])o1`, the outcome was inactive.

In the case of `CC(C)c1nnc2ccc(-c3ocnc3-c3cc(F)ccc3F)cn12`, the outcome was inactive. On to `CCCCCCCCN(C)C`, for which the outcome was inactive.

Turning to `CC(=O)c1ccccc1`, the outcome was inactive. In the case of `CCc1cccc(CC)c1N`, the outcome was inactive. Same read-out and setting: under `Nc1ccn([C@@H]2O[C@H](CO)[C@@H](O)[C@@H]2O)c(=O)n1` stands “inactive”.
